# Phagocyt inh: inhibitors of macrophage phagocytosis | hit rate 0.07% among 110,000 | J774A.1 macrophage IgG-bead phagocytosis, imaging | inhibition, % at 5 µM;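 active means inhibition above the mean of the plate negative controls plus 5 SD, cut at about 13% in these data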;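 further: phagocytic index as fraction of beads internalized from green versus red external bead signal; plate controls were DMSO negative control for no effect and cytochalasin-D positive control for full effect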
# E-sel TNF inh: TNF alpha driven E-selectin expression inhibition; hit rate 0.71% among 120,000; HUVEC TNFa-induced E-selectin immunofluorescence, high content; AID 1246; inhibition, % at 2 µM;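 active means inhibition above the batch mean plus 3 SD, and confirmed as a hit on visual image review, cut at about 43% in these data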;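 further: 0% = TNF-stimulated DMSO wells and 100% = unstimulated control wells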
# VCAM1 TNFa inh: reduces TNF alpha induced VCAM1 expression in HUVEC. HUVEC TNFa-induced VCAM-1 immunofluorescence, high-content imaging. AID 802. hit rate 0.48% among 95,000. inhibition, % at 2 µM;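 active means inhibition above the batch mean plus 3 SD, with images confirmed as a hit by eye, cut at about 37% in these data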;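 further: 0% = TNF-stimulated DMSO wells and 100% = unstimulated control wells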
# cytoskel mod: modifiers of cytoskeleton assembly | HUVEC TNFa F-actin phalloidin imaging, high content | inhibition, % at 2 µM | hit rate 0.18% among 91,000 | AID 836;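 active means inhibition above the batch mean plus 3 SD and confirmed as a hit by visual image inspection, cut at about 30% in these data, passing the limit was not always enough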
# HUVEC tox TNFa: toxic to HUVEC cells under TNF alpha stimulation; HUVEC TNFalpha-stimulated, Hoechst cell count, imaging; cell count reduction, % at 2 µM; hit rate 0.17% among 93,000;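 active means cell count reduction exceeding the screen mean by over 5 SD, scaled to untreated wells per plate, cut at about 78% in these data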;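 further: cells counted after 24 h of TNF alpha exposure following the 1 h pretreatment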
# Insulin prom inh: TRM-6 insulin promoter activity inhibition. TRM-6 cells (human fetal islet line), insulin promoter-eGFP reporter, imaging; reporter expression induced with tamoxifen. inhibition, % at 2 µM. hit rate 0.9% among 130,000. AID 1273;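 active means inhibition above the mean plus 3 SD, with well images judged a real hit on visual review, cut at about 60% in these data, passing the limit was not always enough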
# * = called active by the depositor; i = inactive; . = no result given. In the library only some 1.6% were active in any assay of this set; here they are far more common.
SMILES,Phagocyt inh,E-sel TNF inh,VCAM1 TNFa inh,cytoskel mod,HUVEC tox TNFa,Insulin prom inh
O=C(Cn1cnc([N+](=O)[O-])n1)N/N=C/c1cc(Cl)ccc1O,.,34,.,.,.,.
c1nc(NCCN2CCOCC2)c2sc3nc(N4CCOCC4)c4c(c3c2n1)CCC4,-1,66*,.,.,.,-58
COC(=O)Cc1[nH]nc2c1C1(C(=O)N(Cc3ccccc3)c3ccccc31)C(C#N)=C(N)O2 (centres undefined),0,-18,9,-16,1,13
COc1cc(NC(=O)c2ccc3c(c2)OCCO3)ccc1NC(=O)c1cccs1,.,.,.,.,.,-107
CC(C)NS(=O)(=O)c1ccc(CCC(=O)N2CCC(C(N)=O)CC2)cc1,.,-3,.,.,.,13
COc1cccc(-n2c(=O)c3cc(OC)c(OC)cc3n(CC(=O)Nc3cc(C)[nH]n3)c2=O)c1,-13,.,.,.,.,-11
N#C/C(=C\c1cccs1)c1nc2ccccc2[nH]1,-3,.,.,.,.,85*
C/C(=N\Nc1cc(-c2ccccc2)nc(-c2ccccc2)n1)c1ccc(O)c(C)c1,0,80*,.,.,.,.
COc1ccc(NC(=O)COC(=O)CCCc2c[nH]c3ccccc23)cc1,.,15,-48,-16,.,-13
Cc1ccccc1C(=O)NC1CCN(C(=O)N2CCOCC2)CC1,.,31,15,6,-3,75*
COC(=O)c1ccccc1NC(=O)c1ccc(COc2ccccc2)o1,-2,-22,-2,-4,-16,i
O=C1c2oc3ccccc3c(=O)c2C(c2cccc(O)c2)N1CCCN1CCOCC1 (centres undefined),0,3,17,18,-31,.
COc1ccc(NC(=O)c2oc3ccccc3c2C)c(OC)c1,.,-2,16,6,-14,10
O=C(c1ccc(Br)s1)N1CCCC1,.,3,1,-14,5,70*
C/C(=N\NC(=O)CCCNc1ccc(C)cc1)c1ccccn1,-4,12,.,.,.,64*
O=C(CC(C(=O)O)P(=O)(c1ccccc1)c1ccccc1)c1ccccc1 (centres undefined),.,.,.,.,.,-35
Cc1cc2cc(C=C(C#N)C#N)c(Cl)nc2cc1C,0,58*,.,.,.,7
COc1ccc(CCn2nnnc2C(CC(C)C)N2CCC(C(N)=O)CC2)cc1OC (centres undefined),0,-33,6,-19,-34,.
Cc1ccc(CO/N=C/C2=C(Cl)c3ccccc3CC2)cc1,3,5,11,-4,-8,79*
CN(C)c1cc[n+](CC(=O)N2CCCc3ccccc32)cc1,.,.,.,.,.,-40
CC(C)C(NC(=O)c1ccc(F)cc1)C(=O)Nc1cccnc1 (centres undefined),.,.,.,.,.,-55
COc1ccc2cc3c(N)nn(C(=O)C4CCC(C(C)(C)C)CC4)c3nc2c1 (centres undefined),.,-15,.,.,.,60*
O=C1Nc2ccc(S(=O)(=O)N3CCOCC3)c3cccc1c23,2,15,89*,-10,-23,-267
O=C(c1cc([N+](=O)[O-])cc([N+](=O)[O-])c1)N1CCOCC1,-9,.,.,.,.,.
Cc1nc2sc(C(=O)OC(C)C)c(N)c2c(C)c1C,.,.,.,.,.,100*
SMILES,Phagocyt inh,E-sel TNF inh,VCAM1 TNFa inh,cytoskel mod,HUVEC tox TNFa,Insulin prom inh
O=[N+]([O-])c1ccc(Cl)cc1Sc1nc2ccccc2o1,.,20,9,23,2,15
CC(C)(O)C#Cc1ccc(C(=O)NCc2ccccc2)s1,.,-80,-6,11,-18,-28
Cc1ccc(Cc2cnc(NC(=O)/C(C#N)=C/c3ccc(-c4ccccc4[N+](=O)[O-])o3)s2)cc1,-2,51*,12,-9,-11,-28
O=C(O)C(Cc1ccccc1)N1CCS(=O)(=O)CC1 (centres undefined),.,-36,.,.,.,.
CN(C)c1nc(N(C)C)nc(N(C#N)CCOc2ccccc2)n1,.,-1,97*,8,-3,-310
Cc1cc(C(=O)N(C)Cc2ccc(Br)cc2)no1,-1,-2,.,.,.,.
CC(=O)Nc1cc2c(cc1C(=O)C(C)C)OCCO2,0,-9,1,4,7,62
Cn1c(SC2=CS(=O)(=O)c3ccccc32)nc2ccccc21,.,62*,8,13,12,-19
CC(C)c1ccc(S(=O)(=O)N2CCCCC2)cc1,.,.,.,.,.,30
NCc1ccccc1COc1ccccc1,-1,.,.,.,.,58
CCCCN(C)CCC(=O)Nc1ccc(F)c(F)c1,0,.,.,.,.,-17
CC(C)NC(=O)c1onc(CSc2ccc(C(C)C)cc2)c1C(=O)O,.,1,3,36,-47,-16
Cn1cc(SCC(=O)O)c2ccccc21,0,19,15,5,-13,83*
O=C(CCN1CCC(c2ccccc2)C1)c1cccs1 (centres undefined),0,-80,-12,11,-30,35
Clc1ccccc1C(c1ccccc1)(c1ccccc1)n1ccnc1,.,-27,.,.,.,-47
O=C(NC1CCCCC1)C(c1cccs1)N(C(=O)c1ccco1)c1ccc2c(c1)OCCO2 (centres undefined),.,60*,-20,-28,8,12
O=C(O)C1CCC(N2C(=O)C3CCCCC3C2=O)CC1 (centres undefined),2,-12,78*,-49,57,22
COc1cccc(CNC(=O)C2CCCN(S(=O)(=O)c3c(C)n[nH]c3C)C2)c1 (centres undefined),-2,.,-18,17,79*,.
Cc1noc(C)c1COc1cccc(C(=O)Nc2ccc(OCc3ccccc3)cc2)c1,0,-19,6,-11,0,26
CNC(=O)Nc1cccc(C(F)(F)F)c1,.,3,7,-7,-7,81*
Cc1ccc(-n2c(=O)cc(N3CC(C)CC(C)C3)[nH]c2=O)cc1 (centres undefined),-1,.,-6,6,0,73*
O=C(N/C(=C\c1cccs1)C(=O)N1CCOCC1)c1cccs1,.,.,.,.,.,78*
O=C1c2ccccc2C(=O)N1CC(O)COCc1ccccc1 (centres undefined),.,.,11,10,-42,8
O=C1N/C(=C/c2cccs2)C(=O)N1Cc1ccc(Br)cc1,.,4,.,.,.,.
O=C(Cn1cnc2ccccc21)N/N=C/c1cccc([N+](=O)[O-])c1,.,.,.,.,.,41
SMILES,Phagocyt inh,E-sel TNF inh,VCAM1 TNFa inh,cytoskel mod,HUVEC tox TNFa,Insulin prom inh
CN(C)C(C)(C)C#CCCCCC#CC(C)(C)N(C)C,.,14,13,10,-12,71*
Cc1cc(C)cc(C(=O)Oc2coc(CSc3nnc(NC(=O)C4CC4)s3)cc2=O)c1,-6,61*,.,.,.,.
O=C(N/N=C/C=C\c1ccco1)c1cccnc1,-5,-9,24,7,-10,-16
Cc1nc2ccccc2nc1N1CCCCC1,0,16,20,-6,-10,.
COc1ccc(-n2c(C)c(C(C)=O)c(C(C)=O)c2C)cc1OC,0,.,-3,-13,-30,71*
O=C1c2ccccc2-c2n[nH]c(=O)c3ccc(N4CCCCC4)c1c23,.,-3,.,.,.,.
Cc1csc(NC(=O)C(F)(F)F)n1,-3,.,.,.,.,.
CCCCSc1nc2c(cc1C#N)CCC2,0,11,4,-8,4,-206
O=C(CN1C(=O)S/C(=C/c2cccnc2)C1=O)N1CCOCC1,0,-4,.,.,.,71*

# Bioassay records as filed in PubChem.
